Each structure is given as a SMILES string. Active and inactive are the calls of the source. The calls were made as follows: active = hit-call score of the fitted dose curve at least 0.9, where 1 is the maximum; inactive = score below 0.9.

Holding throughout (details): mRNA level, 48 h; actives raise or lower the signal
Read-out in one experiment: MYC, MYC (gene 4609)
The experiment can be described thus: LTEA_HepaRG_MYC: Life Technologies and Expression Analysis (LTEA) Assay for MYC using HepaRG (AID 2283518). In short, it runs like this:
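Cells are thawed, plated and cultured 48 h, then treated for 48 h with test chemicals (eight half-log concentrations from 100 uM, 0.5% DMSO vehicle). RNA is isolated and MYC expression quantified by qRT-PCR against three housekeeping genes.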

Read-out in experiment [1]: matrix metalloproteinase-3 (MMP3), MMP3 (gene 4314)
The experiment can be described thus: LTEA_HepaRG_MMP3: Life Technologies and Expression Analysis (LTEA) Assay for matrix metalloproteinase-3 (MMP3) using HepaRG (AID 2283519). A digest of the protocol: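 Differentiated human HepaRG cells, plated 48 h on collagen I, were exposed in duplicate for 48 h in serum-free induction medium to eight half-log concentrations up to 100 uM in 0.5% DMSO. MMP3 mRNA was quantified by TaqMan qRT-PCR, normalised to ACTB, GAPDH and POLR2A.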

Read-out in experiment [2]: Paternally Expressed 10 (PEG10), PEG10 (gene 23089)
The experiment can be described thus: LTEA_HepaRG_PEG10: Life Technologies and Expression Analysis (LTEA) Assay for Paternally Expressed 10 (PEG10) using HepaRG (AID 2283520). A digest of the protocol: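 HepaRG, 48 h post-plating → serum-free induction medium → 48 h chemical exposure (duplicate, 8-pt, max 100 uM, half-log, 0.5% DMSO) → lysis in RLT → TaqMan qRT-PCR for PEG10, ACTB/GAPDH/POLR2A normalisation.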

Read-out in experiment [3]: Protein phosphatase 2A (PPP2R4), PTPA (gene 5524)
The experiment can be described thus: LTEA_HepaRG_PPP2R4: Life Technologies and Expression Analysis (LTEA) Assay for Protein phosphatase 2A (PPP2R4) using HepaRG (AID 2283522). In short, it runs like this: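 Readout is PPP2R4 transcript level by microfluidic qRT-PCR after 48 h chemical treatment of human HepaRG liver cells. Concentrations spanned 100 uM downward in half-log steps; gain or loss of signal was fitted relative to DMSO.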

Read-out in experiment [4]: Phosphatase and tensin (PTEN), PTEN (gene 5728)
Kind of experiment: LTEA_HepaRG_PTEN: Life Technologies and Expression Analysis (LTEA) Assay for Phosphatase and tensin (PTEN) using HepaRG (AID 2283523). A digest of the protocol: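 Differentiated human HepaRG cells, plated 48 h then switched to serum-free induction medium, were exposed in duplicate for 48 h to eight half-log concentrations up to 100 uM in 0.5% DMSO. PTEN mRNA measured by TaqMan qRT-PCR, normalized to ACTB/GAPDH/POLR2A, bidirectional fit versus DMSO.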

Read-out in experiment [5]: Pyruvate Dehydrogenase Kinase 4 (PDK4), PDK4 (gene 5166)
Kind of experiment: LTEA_HepaRG_PDK4: Life Technologies and Expression Analysis (LTEA) Assay for Pyruvate Dehydrogenase Kinase 4 (PDK4) using HepaRG (AID 2283525). A digest of the protocol:
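Differentiated human HepaRG cells, pre-cultured 48 h, were exposed in duplicate for 48 h in serum-free induction medium to eight half-log concentrations up to 100 uM in 0.5% DMSO. PDK4 mRNA was quantified by qRT-PCR, normalized to ACTB, GAPDH and POLR2A, bidirectional fitting versus DMSO.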

Read-out in experiment [6]: NAD(P)H dehydrogenase [quinone] 1 (NQO1), NQO1 (gene 1728)
The experiment can be described thus: LTEA_HepaRG_NQO1: Life Technologies and Expression Analysis (LTEA) Assay for NAD(P)H dehydrogenase [quinone] 1 (NQO1) using HepaRG (AID 2283526). A digest of the protocol:
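HepaRG, 48 h post-plating → serum-free induction medium → test chemical 48 h (duplicate, 100 uM top, half-log x8, 0.5% DMSO) → RNA isolation → qRT-PCR, ACTB/GAPDH/POLR2A normalization; bidirectional curve fit vs DMSO baseline.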

Read-out in experiment [7]: Nuclear factor erythroid 2-related factor 2 (Homo sapiens) (UniProt Q16236)
The experiment can be described thus: LTEA_HepaRG_NFE2L2: Life Technologies and Expression Analysis (LTEA) Assay for Nuclear factor erythroid 2-related factor 2 (NFE2L2) Transcription Factor using HepaRG (AID 2283527). A digest of the protocol: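 Differentiated human HepaRG cells in serum-free induction medium were exposed for 48 h to eight concentrations (top 100 uM, half-log dilutions, 0.5% DMSO), in duplicate. NFE2L2 mRNA was quantified by TaqMan qRT-PCR, normalized to ACTB, GAPDH and POLR2A, with bidirectional fitting versus DMSO.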

Read-out in experiment [8]: succinate dehydrogenase complex iron sulfur subunit B (SDHB), SDHB (gene 6390)
The experiment can be described thus: LTEA_HepaRG_SDHB: Life Technologies and Expression Analysis (LTEA) Assay for succinate dehydrogenase complex iron sulfur subunit B (SDHB) using HepaRG (AID 2283528). In short, it runs like this:
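SDHB transcript level read by TaqMan qRT-PCR, housekeeping-normalised (ACTB, GAPDH, POLR2A), after 48 h chemical treatment of plated HepaRG cells; eight concentrations top 100 uM, half-log steps, 0.5% DMSO, duplicates; fitted both directions against DMSO.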

Read-out in experiment [9]: Signal transducer and activator of transcription 3 (Homo sapiens) (UniProt P40763)
Kind of experiment: LTEA_HepaRG_STAT3: Life Technologies and Expression Analysis (LTEA) Assay for Signal transducer and activator of transcription (STAT3) using HepaRG (AID 2283529). In short, it runs like this: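 Differentiated human HepaRG cells in serum-free induction medium were exposed in duplicate for 48 h to eight half-log concentrations up to 100 uM in 0.5% DMSO. STAT3 mRNA was quantified by TaqMan qRT-PCR, normalized to ACTB, GAPDH and POLR2A, and fitted bidirectionally against DMSO.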

Read-out in experiment [10]: solute carrier (SLCO1B1), SLCO1B1 (gene 10599)
Kind of experiment: LTEA_HepaRG_SLCO1B1: Life Technologies and Expression Analysis (LTEA) Assay for solute carrier (SLCO1B1) using HepaRG (AID 2283530). In short, it runs like this: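 Gain or loss of SLCO1B1 mRNA is fitted against the 0.5% DMSO vehicle in human HepaRG liver cells treated 48 h at up to 100 uM in half-log steps. Expression comes from qRT-PCR normalized to endogenous controls.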

Read-out in experiment [11]: sulfotransferase 2A1 (SULT2A1), SULT2A1 (gene 6822)
The experiment can be described thus: LTEA_HepaRG_SULT2A1: Life Technologies and Expression Analysis (LTEA) Assay for sulfotransferase 2A1 (SULT2A1) using HepaRG (AID 2283531). A digest of the protocol: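 Cells were plated and cultured 48 h, switched to serum-free induction medium, then dosed in duplicate for 48 h (8 concentrations, max 100 uM). RNA was isolated and SULT2A1 expression measured by qRT-PCR; gain or loss of signal fitted relative to DMSO.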

Read-out in experiment [12]: Transforming Growth Factor (TGFA), TGFA (gene 7039)
Kind of experiment: LTEA_HepaRG_TGFA: Life Technologies and Expression Analysis (LTEA) Assay for Transforming Growth Factor (TGFA) using HepaRG (AID 2283532). A digest of the protocol:
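Differentiated human HepaRG cells, plated 48 h then switched to serum-free induction medium, were exposed in duplicate for 48 h to 8-point half-log series from 100 uM in 0.5% DMSO. TGFA mRNA measured by qRT-PCR, normalized to ACTB/GAPDH/POLR2A, bidirectional fit versus DMSO.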

Read-out in experiment [13]: Transforming Growth Factor (TGFB1), TGFB1 (gene 7040)
Kind of experiment: LTEA_HepaRG_TGFB1: Life Technologies and Expression Analysis (LTEA) Assay for Transforming Growth Factor (TGFB1) Transporter using HepaRG (AID 2283533). A digest of the protocol: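 Expression change of TGFB1 in human HepaRG cells is measured after a 48 h chemical exposure, up to 100 uM in 0.5% DMSO vehicle. Curves are fitted in both directions relative to the DMSO baseline.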

Read-out in experiment [14]: Tumor necrosis factor receptor 1 (TNFRSF1A), TNFRSF1A (gene 7132)
Kind of experiment: LTEA_HepaRG_TNFRSF1A: Life Technologies and Expression Analysis (LTEA) Assay for Tumor necrosis factor receptor 1 (TNFRSF1A) using HepaRG (AID 2283535). A digest of the protocol: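 Expression of TNFRSF1A in human HepaRG liver cells was measured by qRT-PCR 48 h after chemical dosing (maximum 100 uM). Bidirectional curve fitting used 0.5% DMSO as baseline.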

Read-out in experiment [15]: Thyroid Hormone Responsive (THRSP), THRSP (gene 7069)
The experiment can be described thus: LTEA_HepaRG_THRSP: Life Technologies and Expression Analysis (LTEA) Assay for Thyroid Hormone Responsive (THRSP) using HepaRG (AID 2283536). In short, it runs like this:
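Differentiated human HepaRG cells were exposed in duplicate for 48 h in serum-free induction medium to eight concentrations (top 100 uM, half-log steps, 0.5% DMSO). Expression was quantified by TaqMan qRT-PCR, normalized to ACTB, GAPDH and POLR2A, with bidirectional fitting against DMSO.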

Read-out in experiment [16]: Cellular tumor antigen p53 (Homo sapiens) (UniProt P04637)
The experiment can be described thus: LTEA_HepaRG_TP53: Life Technologies and Expression Analysis (LTEA) Assay for Tumor Protein P53 (TP53) using HepaRG (AID 2283537). A digest of the protocol: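 TP53 transcript measured by qRT-PCR, normalized to three housekeeping genes, after 48 h treatment of human HepaRG cultures with chemicals from 100 uM downward in half-log steps (0.5% DMSO vehicle, serum-free induction medium). Up- or down-regulation fitted against DMSO.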

Read-out in experiment [17]: Nuclear factor NF-kappa-B p105 subunit (Homo sapiens) (UniProt P19838)
The experiment can be described thus: LTEA_HepaRG_NFKB1: Life Technologies and Expression Analysis (LTEA) Assay for Nuclear Factor Kappa B Subunit 1 (NFKB1) using HepaRG (AID 2283521). A digest of the protocol:
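NFKB1 transcript was measured by TaqMan qRT-PCR on Fluidigm arrays, normalised to three housekeeping genes and fitted in both directions against 0.5% DMSO. HepaRG cells were dosed in duplicate for 48 h in serum-free induction medium, eight half-log steps from 100 uM.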

Read-out in experiment [18]: solute carrier (SLC22A1), SLC22A1 (gene 6580)
The experiment can be described thus: LTEA_HepaRG_SLC22A1: Life Technologies and Expression Analysis (LTEA) Assay for solute carrier (SLC22A1) using HepaRG (AID 2283524). In short, it runs like this:
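Human HepaRG cells were plated 48 h, switched to serum-free induction medium, then exposed in duplicate for 48 h to 8-point half-log series from 100 uM in 0.5% DMSO. SLC22A1 mRNA measured by qRT-PCR, normalized to ACTB/GAPDH/POLR2A, fitted bidirectionally versus DMSO.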

Read-out in the next experiment: TIMP1, TIMP1 (gene 7076)
Kind of experiment: LTEA_HepaRG_TIMP1: Life Technologies and Expression Analysis (LTEA) Assay for TIMP1 using HepaRG (AID 2283534). In short, it runs like this:
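We dosed human liver HepaRG cultures for 48 hours with up to 100 uM test chemical and measured TIMP1 expression by qRT-PCR. Activity in either direction is fitted relative to the 0.5% DMSO vehicle.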

Chain of Signal transducer and activator of transcription 3 (Homo sapiens) (P40763 whole entry, looked up): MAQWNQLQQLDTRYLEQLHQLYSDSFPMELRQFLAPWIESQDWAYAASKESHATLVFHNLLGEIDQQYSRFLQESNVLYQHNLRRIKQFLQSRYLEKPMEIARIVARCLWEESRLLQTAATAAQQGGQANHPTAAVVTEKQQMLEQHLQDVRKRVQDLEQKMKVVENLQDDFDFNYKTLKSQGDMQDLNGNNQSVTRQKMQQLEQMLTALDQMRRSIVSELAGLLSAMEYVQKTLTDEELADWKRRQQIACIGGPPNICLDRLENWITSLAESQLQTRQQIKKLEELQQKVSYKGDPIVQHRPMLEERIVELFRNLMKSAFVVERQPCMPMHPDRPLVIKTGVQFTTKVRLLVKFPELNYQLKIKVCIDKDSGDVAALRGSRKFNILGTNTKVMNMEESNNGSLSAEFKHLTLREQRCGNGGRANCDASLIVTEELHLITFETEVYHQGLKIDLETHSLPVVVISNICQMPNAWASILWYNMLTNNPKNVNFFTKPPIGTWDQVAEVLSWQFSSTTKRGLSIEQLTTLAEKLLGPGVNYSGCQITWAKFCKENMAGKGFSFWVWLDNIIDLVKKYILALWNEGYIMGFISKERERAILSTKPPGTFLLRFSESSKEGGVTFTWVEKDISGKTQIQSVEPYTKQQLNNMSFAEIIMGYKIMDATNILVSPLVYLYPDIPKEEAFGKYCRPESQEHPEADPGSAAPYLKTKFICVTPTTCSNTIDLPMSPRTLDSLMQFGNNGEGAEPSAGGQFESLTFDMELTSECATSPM
Chain of Nuclear factor erythroid 2-related factor 2 (Homo sapiens) (Q16236 whole entry, looked up): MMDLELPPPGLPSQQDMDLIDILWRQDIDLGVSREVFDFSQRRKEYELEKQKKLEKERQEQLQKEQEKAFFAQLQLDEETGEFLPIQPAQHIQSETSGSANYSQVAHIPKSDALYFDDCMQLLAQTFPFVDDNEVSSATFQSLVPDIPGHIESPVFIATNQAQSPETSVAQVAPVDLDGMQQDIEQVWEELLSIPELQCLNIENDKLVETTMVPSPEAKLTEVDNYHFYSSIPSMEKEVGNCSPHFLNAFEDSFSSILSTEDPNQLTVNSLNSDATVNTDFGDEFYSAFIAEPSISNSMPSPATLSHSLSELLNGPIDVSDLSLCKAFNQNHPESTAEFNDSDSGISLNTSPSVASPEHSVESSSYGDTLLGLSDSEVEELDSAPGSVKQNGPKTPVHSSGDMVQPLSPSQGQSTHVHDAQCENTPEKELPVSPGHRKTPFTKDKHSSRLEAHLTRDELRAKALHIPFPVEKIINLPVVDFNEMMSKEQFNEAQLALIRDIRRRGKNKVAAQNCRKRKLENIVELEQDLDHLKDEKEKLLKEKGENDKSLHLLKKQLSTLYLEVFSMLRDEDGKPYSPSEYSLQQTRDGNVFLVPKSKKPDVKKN
Chain of Cellular tumor antigen p53 (Homo sapiens) (P04637 whole entry, looked up): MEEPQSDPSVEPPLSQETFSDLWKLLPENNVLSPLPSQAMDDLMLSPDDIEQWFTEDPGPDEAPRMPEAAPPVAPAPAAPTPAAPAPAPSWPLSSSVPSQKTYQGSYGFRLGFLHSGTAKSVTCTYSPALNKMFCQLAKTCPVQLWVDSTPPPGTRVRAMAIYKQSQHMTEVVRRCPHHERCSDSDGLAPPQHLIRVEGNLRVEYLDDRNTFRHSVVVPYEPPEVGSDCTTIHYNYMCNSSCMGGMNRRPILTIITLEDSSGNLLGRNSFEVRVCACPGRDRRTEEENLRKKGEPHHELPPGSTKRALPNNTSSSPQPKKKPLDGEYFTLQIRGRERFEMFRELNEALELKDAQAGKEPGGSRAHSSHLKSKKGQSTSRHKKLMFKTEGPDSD
Chain of Nuclear factor NF-kappa-B p105 subunit (Homo sapiens) (P19838 whole entry, looked up): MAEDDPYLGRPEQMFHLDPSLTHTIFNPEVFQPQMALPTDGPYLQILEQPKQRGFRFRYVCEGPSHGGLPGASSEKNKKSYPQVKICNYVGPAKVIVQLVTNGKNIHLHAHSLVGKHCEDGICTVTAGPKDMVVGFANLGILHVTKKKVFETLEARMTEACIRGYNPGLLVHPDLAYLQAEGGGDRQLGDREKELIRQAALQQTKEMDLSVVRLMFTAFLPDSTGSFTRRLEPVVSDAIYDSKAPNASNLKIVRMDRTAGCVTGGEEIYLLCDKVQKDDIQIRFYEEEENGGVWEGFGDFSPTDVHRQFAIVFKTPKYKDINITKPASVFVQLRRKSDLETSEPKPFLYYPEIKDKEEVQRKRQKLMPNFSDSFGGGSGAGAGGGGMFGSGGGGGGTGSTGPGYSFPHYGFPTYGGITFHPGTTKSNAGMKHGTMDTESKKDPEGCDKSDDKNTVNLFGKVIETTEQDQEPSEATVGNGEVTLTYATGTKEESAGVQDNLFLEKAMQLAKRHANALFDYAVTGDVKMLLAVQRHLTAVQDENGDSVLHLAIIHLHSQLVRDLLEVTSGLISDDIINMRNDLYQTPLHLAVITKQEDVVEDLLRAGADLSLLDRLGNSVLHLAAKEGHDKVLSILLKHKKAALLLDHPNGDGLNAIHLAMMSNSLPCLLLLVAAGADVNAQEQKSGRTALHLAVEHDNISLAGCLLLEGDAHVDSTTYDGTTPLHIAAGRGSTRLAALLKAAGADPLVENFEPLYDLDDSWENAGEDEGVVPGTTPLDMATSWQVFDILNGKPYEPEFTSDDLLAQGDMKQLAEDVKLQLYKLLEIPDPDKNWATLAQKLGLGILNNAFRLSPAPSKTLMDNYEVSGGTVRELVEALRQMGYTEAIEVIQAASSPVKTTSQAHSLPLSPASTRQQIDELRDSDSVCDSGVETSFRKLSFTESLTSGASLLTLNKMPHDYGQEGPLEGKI

For `CCc1cc(C2=C(C(=O)O)N(c3ccccc3C(F)(F)F)S(=O)(=O)c3ccccc32)cc2c1OCO2`, the concentration at half-maximal activity (AC50) (commonly the concentration giving half of the maximal activity seen) in the experiment with MYC, MYC (gene 4609) is 56.7 µM (active); in experiment [1], 50 µM (active); in experiment [2], 28.5 µM (active); in experiment [5] it was 50 µM (active); in [7], 50 µM (active); in experiment [10], 50 µM (active). In addition, the half-maximal activity concentration (AC50) in experiment [11] was 85.5 µM (active); in experiment [12], 79.1 µM (active); in [15] it was 87 µM (active); in experiment [16], 69.5 µM (active). Also, the call in experiment [3], in experiment [4], in [6], in experiment [8], in [9] and in experiment [13] was inactive. Besides, the call in [14] was inactive.

Take `CCCCCCCCCCCCCCCCO`: the outcome with MYC, MYC (gene 4609) is “inactive”; in experiment [2], “inactive”; in experiment [17], “inactive”; in experiment [3], “inactive”; in [4], “inactive”; in [18], “inactive”. For the same compound, the result in experiment [6], in [7], in [8], in [9], in experiment [10] and in experiment [12] was inactive. Moreover, the outcome in [13] is “inactive”; with TIMP1, TIMP1 (gene 7076), “inactive”; in experiment [14] it was “inactive”; in experiment [15], “inactive”. In addition, the values for the AC50 in [5] and in experiment [11] were 66.3 µM (active) and 50 µM (active), respectively.

With `c1ccc2occc2c1`, the outcome is “inactive” with MYC, MYC (gene 4609); “inactive” in [2]; “inactive” in [17]; “inactive” in experiment [3]; “inactive” in experiment [4]; “inactive” in experiment [18]. Further, the outcome in [5], in experiment [6], in experiment [7], in experiment [8], in [9] and in experiment [10] was inactive. In addition, the outcome was “inactive” in experiment [11]; “inactive” in [12]; “inactive” in experiment [13]; “inactive” in the experiment with TIMP1, TIMP1 (gene 7076); “inactive” in experiment [14]; “inactive” in [15]. Moreover, the result in experiment [16] was inactive.
